The supplement of paper PMC12819154, “High-throughput peptide-centric local stability assay extends protein–ligand identification to membrane proteins, tissues and bacteria” (Nature Structural & Molecular Biology, 2025)

target: T1, UniProt P76038; test: log2 fold change of tryptic peptide abundance, ligand vs vehicle (limited proteolysis) (log2 ratio); higher = more trypsin-susceptible (destabilized); conditions: peptide sequence: GLQELVVATGGSLHRK; peptide start residue: 116; ligand concentration: 5 mM; sample: E. coli desalted lysate; replicate design: treated before aliquoting
T1 sequence (whole entry): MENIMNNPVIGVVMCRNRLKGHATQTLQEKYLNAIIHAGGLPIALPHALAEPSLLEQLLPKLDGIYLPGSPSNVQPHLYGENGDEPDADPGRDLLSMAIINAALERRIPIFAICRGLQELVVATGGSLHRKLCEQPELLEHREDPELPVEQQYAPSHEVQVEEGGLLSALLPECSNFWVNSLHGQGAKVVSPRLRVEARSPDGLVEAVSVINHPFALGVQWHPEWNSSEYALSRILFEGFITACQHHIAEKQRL
Protocol: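 HT-PELSA: desalted E. coli K-12 BW25113 lysate (with 12 mM MgCl2) incubated with 5 mM ATP (pH 7) or water for 30 min at 25 C, then a 4 min trypsin pulse at 22 C. Peptides were quantified by DIA-MS (4 replicates). Value is the peptide log2 fold change (treated/control); negative = stabilized. Scale: negative = ligand-stabilized region.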
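Also: lysate desalted by size exclusion to strip endogenous ATP, peptide intensities built from DIA-NN precursor signals, and peptides missing any value discarded before comparison.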

Structure (SMILES)	log2 fold change
Nc1ncnc2c1ncn2[C@@H]1O[C@H](COP(=O)(O)OP(=O)(O)OP(=O)(O)O)[C@@H](O)[C@H]1O [adenosine 5'-triphosphate]	1.55
